Rows were chosen to be rich in hits. Some 15% of all compounds tested hit in one or more screens of this group.
ELG1 DNA repair: qHTS screen for small molecules that inhibit ELG1-dependent DNA repair in human embryonic kidney (HEK293T) cells expressing luciferase-tagged ELG1; HEK293T ELG1-luciferase reporter, luminescence, 16 h; DNA damage induced by 5-fluorouridine; Potency, µM (doses to about 46.1 µM), without a hit: at the top dose activity change, negative = inhibition, usual class: inhibitors; hit rate 2.3% among 330,000; AID 504467, 2011; note: nearly all actives have a fitted effect of over 55% in size
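Overnight (16 hr) co-exposure of 2,000 cells/well to 5-fluorouridine and compound at 37 °C preceded detection. Luciferase was quantified via ONE-Glo luminescence; loss of signal denotes inhibition.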
DT40 TDP1 no CPT: qHTS for Inhibitors of human tyrosyl-DNA phosphodiesterase 1 (TDP1): qHTS in cells in absence of CPT. DT40 Tdp1-/- hTDP1 cells, no CPT, ATP luminescence, 48 h. Potency, µM (highest dose often 46.2 µM), without a hit: top-dose activity change, negative = growth inhibition, usual class: inhibitors. hit rate 15% among 420,000; note: nearly all actives have a fitted effect of over 55% in size
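Readout: luminescence from CellTiter-Glo after 30 min in the dark at RT. Cells: DT40 Tdp1-/- with stable hTDP1, 400/well. Exposure: compounds alone, ≥48 hr, 37 °C.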
ALOX12 inh: Primary qHTS assay for inhibitors of human arachidonate 12S-lipoxygenase (ALOX12): Round 2; purified 12hLO, xylenol orange hydroperoxide absorbance; Potency, µM (titrated, usually from 108 µM), inactives show at the top dose activity change, negative = inhibition, actives largely listed as inhibitors; hit rate 1.1% among 580,000; AID 1671190, 2021
Target sequence (P18054 whole entry, looked up): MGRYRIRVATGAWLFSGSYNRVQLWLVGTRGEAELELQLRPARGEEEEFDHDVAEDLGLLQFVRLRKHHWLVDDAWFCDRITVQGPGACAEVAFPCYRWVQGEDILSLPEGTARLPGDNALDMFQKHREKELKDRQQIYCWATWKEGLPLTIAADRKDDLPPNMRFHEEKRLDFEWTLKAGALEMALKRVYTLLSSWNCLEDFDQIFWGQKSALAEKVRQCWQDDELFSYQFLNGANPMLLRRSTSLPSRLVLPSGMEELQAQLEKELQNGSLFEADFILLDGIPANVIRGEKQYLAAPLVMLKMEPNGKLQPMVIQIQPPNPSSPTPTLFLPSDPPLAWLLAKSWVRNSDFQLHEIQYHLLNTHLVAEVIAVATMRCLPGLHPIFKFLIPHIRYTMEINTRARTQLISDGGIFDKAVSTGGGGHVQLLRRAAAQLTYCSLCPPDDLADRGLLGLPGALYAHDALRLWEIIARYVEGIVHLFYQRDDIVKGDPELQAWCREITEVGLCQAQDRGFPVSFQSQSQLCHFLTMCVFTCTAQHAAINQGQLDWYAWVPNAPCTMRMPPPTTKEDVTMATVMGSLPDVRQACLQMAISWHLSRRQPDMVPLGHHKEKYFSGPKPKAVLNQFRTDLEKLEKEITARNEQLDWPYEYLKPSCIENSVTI
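Hydroperoxide product was detected by ferrous iron/xylenol orange as the 573 to 405 nm absorbance ratio. Arachidonic acid at 40 uM (final) was turned over for 30 min at room temperature by 150 nM human 12hLO, pH 7.0 Hepes buffer, after 15 min compound preincubation.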
DT40 TDP1 CPT: qHTS for Inhibitors of human tyrosyl-DNA phosphodiesterase 1 (TDP1): qHTS in cells in presence of CPT; chicken DT40 Tdp1-/-;hTDP1 cells + 20 nM CPT, ATP luminescence, 48 h; hit rate 12% among 420,000; Potency, µM (titrated, usually from 46.2 µM), inactives show at the highest dose activity change, negative = growth inhibition, actives largely listed as inhibitors; AID 686979, 2013; note: nearly all actives have a fitted effect of over 55% in size
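Cell growth measured by CellTiter-Glo luminescence after a minimum 48 h, 37 C compound exposure with 20 nM CPT in Tdp1-knockout DT40 cells stably expressing hTDP1, seeded 400/well; qHTS titration format.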
VP16 counter: VP16 counterscreen qHTS for inhibitors of ROR gamma transcriptional activity | Drosophila S2 Gal4-VP16 UAS-luciferase, luminescence, 20 h | Potency, µM (series often up to 53.6 µM), for the others: at the highest dose activity, negative = inhibition, usual class: inhibitors | hit rate 3.5% among 310,000 | AID 2546, 2010;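 note: Gal4-VP16 expression switched on by copper sulfate through the metallothionein promoter; nearly all actives have a fitted effect of over 50% in size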
RORgamma inh: qHTS for inhibitors of ROR gamma transcriptional activity | AID 2551, 2010 | Drosophila S2 Gal4-RORgamma UAS-luciferase reporter, 20 h | Potency, µM (top dose mostly 53.6 µM), without a hit: top-dose activity change, negative = inhibition, actives largely listed as inhibitors | Nuclear receptor ROR-gamma (Mus musculus), P51450 | hit rate 5.4% among 310,000; note: nearly all actives have a fitted effect of over 60% in size
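Drosophila S2 cells stably expressing Gal4-DBD/mouse RORγ fusion under metallothionein promoter plus UAS-luciferase; compound 1 h, then 700 uM CuSO4 induction for 20 h at ambient temperature; inhibition read as reduced luminescence.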
An asterisk follows results filed as active; i = inactive; u = inconclusive; x = no result given; [ ] = another dose, or the depositor's remark. Calls come from the whole dose curve; as a rule, active = well fitted curve in the direction sought with a large enough effect; inconclusive = small, poorly fitted or top-dose-only effect, or another doubt; inactive = no such curve, though single readings can be large; an effect the other way counts as inactive or inconclusive. % is set by controls: 0 for no effect and ±100 for the full control effect; potency is the fitted concentration of half-maximal effect.

SMILES	ELG1 DNA repair	DT40 TDP1 no CPT	ALOX12 inh	DT40 TDP1 CPT	VP16 counter	RORgamma inh
CCOC(=O)C(CC)(CC)C(=O)/C=C/c1cccc(Br)c1	x	18µM*	265%	12µM*	x	x
Cn1c(=O)n(CCc2ccccc2)c(=O)c2c1nc1n2CCCN1CCc1ccccc1	23µM*	7.3µM*	0%	12µM*	-16%	-2%
COc1ccccc1C1NC(=O)N(CC(=O)N2CCCC2)C2=C1C(=O)OC2 (configuration not stated)	x	x	41%	x	x	x
O=C(Cc1csc(Nc2nc(=S)[nH]c3ccccc23)n1)N1CCN(c2cccc(C(F)(F)F)c2)CC1	u	16µM*	-2%	u	7.1µM*	0.63µM*
Cc1ccc(CNC(=O)c2cc(=O)c3cc(Cl)ccc3o2)cc1	x	x	1%	x	x	x
COc1ccc(Nc2cc(C(=O)NCCCN3CCN(C)CC3)c3ccccc3n2)c(OC)c1	18%	23µM*	17%	u	-3%	-1%
Cn1cccc1CC(=O)N/N=C/c1cc([N+](=O)[O-])ccc1Cl	15%	-9%	u	16%	0%	17%
Cc1[nH]c2ccccc2c1C(c1ccccn1)N1CCC(C(N)=O)CC1 (configuration not stated)	u	18µM*	u	21µM*	-21%	-45%
COc1ccc(Cc2nnc(SCC(=O)Nc3ccc(F)cc3)n2C)cc1	x	x	2%	x	x	x
COCCc1nncn1C1CCN(S(=O)(=O)c2ccc(F)c(F)c2)CC1	x	x	45%	x	x	x
COc1ccc(CC(=O)Nc2ccc([C@@H](O)[C@H]3COCC(=O)N3CC3CCCCC3)cc2)cc1	x	x	21%	x	x	x
Nc1ncnc2c(C3OC(CO)C(O)C3O)scc12 (configuration not stated)	x	0.016µM*	-2%	0.012µM*	x	x
Cc1cc(Cl)ccc1NC(=O)C1CN(S(C)(=O)=O)CC12CCCCC2 (configuration not stated)	x	x	1%	x	x	x
CCCCOC(=O)C1=C(C)NC(=O)NC1c1cc2c(cc1Br)OCO2 (configuration not stated)	0%	23µM*	0%	23µM*	1%	5%
Cc1ccc(-n2[nH]c(C)c(/C=N/NC(=O)c3ccc([N+](=O)[O-])cc3)c2=O)c(C)c1	u	x	-24%	x	5µM*	1.8µM*
COc1cc(C=NN2CCCCC2)cc(OC)c1OC	x	0%	-28%	2%	x	x
CCOC(=O)C1CCN(C(=O)c2c[nH]c3ncccc23)CC1	x	x	24%[176 µM]	x	x	x
O=C(O)CSCc1cnn(-c2ccccc2)c1-n1cccc1	u	0%	u	-3%	3%	1%
O=C(NNC(=O)c1cccnc1SCc1cccc([N+](=O)[O-])c1)c1ccc(F)cc1	u	12µM*	-8%	23µM*	u	u
CCOc1ccc(-c2nnc3ccc(SCC(=O)Nc4nc5ccccc5s4)nn23)cc1	7.3µM*	18µM*	-25%	u	-3%	u
CCN1CCN(C(=O)c2ccccc2Nc2ccc(SC(F)F)cc2)CC1	-2%	-22%	u	-9%	-5%	5%
Cc1cc2nc(C)n(CCCNC(=O)Nc3ccc(F)cc3)c2cc1C	2%	23µM*	3%	u	4%	12%
O=C(Cc1cccc2cccnc12)NCC1CC1	x	x	0%	x	x	x
COCCN(CCOC)Cc1cc(=O)oc2ccc3ccccc3c12	x	18µM*	-26%	u	x	x
CCOc1ccccc1NC(=O)c1ccc(OCC)c([N+](=O)[O-])c1	1%	-29%	-23%	u	-1%	6%
SMILES	ELG1 DNA repair	DT40 TDP1 no CPT	ALOX12 inh	DT40 TDP1 CPT	VP16 counter	RORgamma inh
CCOC(=O)N1CCN(Cc2cc(=O)oc3cc(C)ccc23)CC1	x	x	2%	x	x	x
COc1ccc(NC(=O)NCCCN2CCN(c3cc(C)ccc3C)CC2)cc1	-14%	8.2µM*	16%	8.2µM*	-16%	2%
CCOC(=O)C1=C(CCc2ccccc2)NC(=O)NC1c1ccc(Br)cc1 (configuration not stated)	-22%	u	-9%	u	0%	15%
O=C(NC1CCN(Cc2ccc3ccccc3c2)CC1)c1ccccc1	-16%	18µM*	u	18µM*	0%	33%
O=C(c1ccc(Cl)nc1)N1CCCC(c2nn(-c3ccc(F)cc3)c(=O)[nH]2)C1 (configuration not stated)	x	x	15%	x	x	x
Cc1cc(C)nc(N2CCC(C(=O)N3CCN(c4cc(Cl)ccc4C)CC3)CC2)n1	u	18µM*	-20%	u	-6%	45%
COCc1[nH]nc2c1C(c1ccc(F)cc1F)C(C#N)=C(N)O2 (configuration not stated)	12%	-22%	2%	5%	-1%	21%
Cc1ccn2cc(-c3ccc(O)c(O)c3)nc2c1	u	9.2µM*	u	16µM*	13µM*	-39%
Cc1ccc(Sc2cccc(Cl)n2)cc1	x	x	-26%	x	x	x
COc1ccccc1NC(=O)CC1S/C(=N/N=C(\C)C2CCCCC2)NC1=O (configuration not stated)	u	-20%	25%	-26%	0%	-13%
COc1ccc(N2CCN(c3nc(-c4cccs4)nc4ccccc34)CC2)cc1	u	23µM*	-9%	u	2%	0%
COc1ccc(C(=O)Nc2cc(C)nn2-c2nc(C)cc(C)n2)cc1	x	x	-9%	x	x	x
Cc1ccc([C@H]2C[C@H](O)[C@@H](n3cc(-c4ccc(F)cc4)nn3)CN2C(=O)c2cccs2)cc1	x	18µM*	u	u	x	x
OCCN(Cc1ccccc1)C(=S)NC1CCCCC1	-7%	-21%	-4%	1%	-2%	u
